# Results as given in PubChem BioAssay AID743255 (National Center for Advancing Translational Sciences (NCATS), 2014).
# The whole screen tested about 390,000 compounds, of which about 910 (0.23%) were called active. Entries that show only a call come without a potency. Not shown: some 5% with an inconclusive outcome. Calls follow the shape of the dose curve; as a rule, active = well fitted inhibition curve with a large enough effect; inconclusive = small, poorly fitted or top-dose-only effect; inactive = no such curve, though single readings can be large or run the other way. This excerpt belongs to a sample that is enriched for actives.
# Biological target: Ubiquitin carboxyl-terminal hydrolase 1 (Homo sapiens) (UniProt O94782)
# Test: Inhibitors of USP1/UAF1: Primary Screen; also: nearly all actives have a fitted effect of over 60% in size
# Details: recombinant USP1/UAF1, Ub-Rhodamine cleavage fluorescence; series mostly up to 57.1 µM
# Summary of the method: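 Step one: compound is pinned into 1nM USP1/UAF1 in HEPES pH 7.8 buffer with TCEP. Step two: 15 min room-temperature incubation. Step three: Ub-Rho (150nM final) starts cleavage, tracked by fluorescence over six one-minute reads.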
# Potency is read from the fitted curve at half-maximal effect.
# Ubiquitin carboxyl-terminal hydrolase 1 (Homo sapiens), sequence (O94782 whole entry, looked up): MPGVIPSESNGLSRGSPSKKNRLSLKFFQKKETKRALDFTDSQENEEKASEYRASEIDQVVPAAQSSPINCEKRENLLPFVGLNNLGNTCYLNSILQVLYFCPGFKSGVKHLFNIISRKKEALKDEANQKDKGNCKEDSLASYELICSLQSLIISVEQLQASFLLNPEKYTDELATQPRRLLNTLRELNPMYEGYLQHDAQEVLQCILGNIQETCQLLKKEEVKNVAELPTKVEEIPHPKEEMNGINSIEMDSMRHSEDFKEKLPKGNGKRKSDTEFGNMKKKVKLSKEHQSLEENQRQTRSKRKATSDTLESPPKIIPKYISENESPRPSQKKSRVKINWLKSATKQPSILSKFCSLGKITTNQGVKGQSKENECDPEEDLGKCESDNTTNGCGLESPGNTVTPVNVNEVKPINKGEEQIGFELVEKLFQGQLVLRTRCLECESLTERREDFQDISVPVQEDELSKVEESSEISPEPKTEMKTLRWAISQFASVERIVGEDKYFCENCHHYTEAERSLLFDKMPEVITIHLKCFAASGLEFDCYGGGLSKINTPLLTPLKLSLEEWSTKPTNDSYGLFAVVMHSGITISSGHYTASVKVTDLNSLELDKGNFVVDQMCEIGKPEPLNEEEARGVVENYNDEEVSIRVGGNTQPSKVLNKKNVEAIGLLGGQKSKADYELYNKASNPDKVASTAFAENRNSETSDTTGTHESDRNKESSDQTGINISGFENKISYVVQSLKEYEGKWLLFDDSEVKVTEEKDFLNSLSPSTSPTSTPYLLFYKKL
row,Compound,Potency
1,COc1ccc(NC(=O)C2CCN(c3ccc(Sc4ccc(C)cc4)nn3)CC2)c(OC)c1,inactive
2,COc1ccc(NC(=O)CSc2nc3ccccc3[nH]2)cc1,inactive
3,CCc1ccc(NC(=O)c2cnc3c(-c4ccccc4)c(C)nn3c2C)cc1,inactive
4,Cc1ccc(C2CCN(C(=O)c3cnn(-c4ccccc4Cl)c3C3CCN(C(=O)OC(C)(C)C)CC3)C2)cc1 (stereo unspecified),inactive
5,CCC1CCCCN1Cc1c(O)ccc2c(=O)c(Oc3ccccc3Cl)c(C(F)(F)F)oc12 (stereo unspecified),inactive
6,Cc1ccc(S(=O)(=O)/N=S(\C)C(C)C)cc1 (stereo unspecified),inactive
7,COc1ccc(-c2cn3c(n2)sc2cc(C(=O)Nc4ccc(F)cc4)ccc23)cc1,inactive
8,CCCCS(=O)(=O)c1oc(-c2cccs2)nc1S(=O)(=O)c1ccccc1,inactive
9,Cc1ccc(Cn2c(CNC(=O)Cc3cccc(C)c3)nc3cccnc32)cc1,inactive
10,Fc1ccc(Nc2nc(SCc3ccccc3Cl)nc3ccccc23)cc1,inactive
11,CCCCCCc1cc2cc(-c3nnc(-c4ccccc4)o3)c(=O)oc2cc1O,8.91 µM (active)
12,CCOC(=O)c1c(SCC(=O)Nc2cccc(C)c2C)nc(=O)[nH]c1C,inactive
13,CC(=O)Nc1cc(C(=O)NCc2ccc(F)cc2Cl)ccc1Sc1ccc(Cl)cc1,inactive
14,O=S(=O)(NCC(c1ccco1)N1CCOCC1)c1cc(F)ccc1F (stereo unspecified),inactive
15,CC(C)n1cnc2c(NCc3ccccc3)cc(OCC3CCN(C)CC3)cc21,17.8 µM (active)
16,CCN(CCCNC(=O)c1ccc(Sc2ccc(C)cc2)c(NC(C)=O)c1)c1cccc(C)c1,inactive
17,Cc1oc(-c2ccccc2)nc1Cn1c(SCc2cccc(C(F)(F)F)c2)nc2cccnc21,inactive
18,O=C(CCn1ccc2cc(S(=O)(=O)N3CCCC3)ccc21)NCc1cccc(Cl)c1,inactive
19,COc1ccc2c(c1)Cc1sc(NC(=O)c3ccccc3Br)nc1-2,31.6 µM (active)
20,COc1ccc(N2CCN(C3CCCCC3NS(=O)(=O)c3ccccc3)CC2)cc1 (stereo unspecified),inactive
21,CCn1c(=O)c2cc(C(=O)NCCc3ccc(Cl)cc3)sc2c2ccccc21,inactive
22,COc1cccc2c1cc1c(=O)n(CC(=O)N3CCN(c4cccc(Cl)c4)CC3)nc(C)n12,inactive

row,Compound,Potency
1,O=C(CN1CCN(Cc2ccc(Cl)cc2)C1=O)NCc1ccc(F)cc1,inactive
2,Cc1ccccc1C(=O)N1CCC(C(=O)Oc2ccc(C#N)cc2)CC1,inactive
3,COc1ccc(NC(=O)c2cc3cc(C)ccc3n2C)cc1,inactive
4,CC(NC(=O)c1cc(Sc2ccc(F)cc2F)nc2ccccc12)c1ccccc1 (stereo unspecified),inactive
5,CCc1ccc(CNC(=O)c2cc3c(=O)n(CC)c4ccccc4c3s2)cc1,inactive
6,Cc1cc2nc3c(=O)n(Cc4ccccc4)c(=O)[nH]c3nc2cc1N,25.1 µM (active)
7,Cc1onc(-c2ccc(F)cc2F)c1C(=O)Nc1cccc(C(F)(F)F)c1,inactive
8,CCOC(=O)c1cccc(NC(=O)C(Cc2ccccc2)NS(=O)(=O)c2cccc3nsnc23)c1 (stereo unspecified),inactive
9,CCc1nn(CC(=O)N2CCN(c3cccc(C(F)(F)F)c3)CC2)c(=O)c2cc3occc3n12,inactive
10,O=S(=O)(NCC(c1ccccc1)N1CCc2ccccc21)c1ccccc1 (stereo unspecified),inactive
11,CCOC(=O)c1c(C)[nH]c(CCC(=O)Nc2ccc(OC)c(OC)c2)c1C,inactive
12,CSc1nn(Cc2cccc(C)c2)c(N)c1S(=O)(=O)c1ccccc1,inactive
13,COc1ccc(Cn2ccn(CC(=O)Nc3cc(C)ccc3C)c(=O)c2=O)cc1,inactive
14,CC(C)(C)c1ccc(C(=O)NCC(c2ccco2)S(=O)(=O)c2ccc(F)cc2)cc1 (stereo unspecified),inactive
15,CC(=O)N1C(=O)/C(=C2\SC(=S)N(NC(=O)c3ccc(O)cc3)C2=O)c2ccccc21,3.98 µM (active)
16,Cc1ccc(-c2nc3cccc(C)n3c2Nc2ccc3c(c2)OCCO3)cc1,inactive
17,O=C(CCn1c(=O)c2sccc2n(Cc2ccc(F)cc2)c1=O)NCc1ccc2c(c1)OCO2,inactive
18,O=C(CCSCc1ccccc1F)N1CCN(c2ccc(Cl)cc2)CC1,inactive
19,CCOC(=O)c1ccc(NC(=O)CSc2nc3c([nH]c4ccccc43)c(=O)n2C)cc1,inactive
20,Cc1cc(C)nc(NS(=O)(=O)c2ccc(NC(=O)c3cc(=O)c4ccc(C)c(C)c4o3)cc2)n1,inactive
21,Oc1ccc(N=Cc2sc3ccccc3c2Cl)cc1,25.1 µM (active)
22,Cc1oc2ncnc(N3CCOCC3)c2c1C(=O)NCCc1ccccc1,inactive

row,Compound,Potency
1,CCc1cccc(NC(=O)CN(c2ccc(C)c(C)c2)S(=O)(=O)c2ccsc2C(=O)OC)c1,inactive
2,COc1ccc(S(=O)(=O)NCC(c2ccc(N(C)C)cc2)N2CCc3ccccc32)cc1OC (stereo unspecified),inactive
3,NS(=O)(=O)c1ccc2nc(NC(=O)COc3ccccc3)sc2c1,inactive
4,O=C(C1CCC(Cn2c(=O)c3sccc3n(Cc3ccccc3F)c2=O)CC1)N1CCCCC1 (stereo unspecified),inactive
5,O=C(CC1N=C2c3ccccc3N=C(SCc3cccc(Cl)c3)N2C1=O)NCc1ccc2c(c1)OCO2 (stereo unspecified),inactive
6,CCCN1C(=O)C(O)(CC(=O)c2ccc(CC)cc2)c2cc(Br)ccc21 (stereo unspecified),inactive
7,CCOC(=O)c1ccc(NC2=CC(c3ccc(OCC)cc3)N(c3ccc(C(=O)OCC)cc3)C2=O)cc1 (stereo unspecified),inactive
8,CCOC(=O)N1CCc2c(sc3c2C(=O)NC(c2ccccc2F)N3)C1 (stereo unspecified),inactive
9,Cc1ccc(OCC(=O)OCc2cc(=O)n3nc(C4CC4)sc3n2)cc1C,inactive
10,CCN1CCC(N(Cc2ccc(F)cc2)C(=O)Nc2cc(C)ccc2C)CC1,inactive
11,O=C(CC(c1cccs1)N1Cc2ccccc2C1=O)Nc1ccc(F)c(F)c1 (stereo unspecified),inactive
12,CC1Cc2cc(S(=O)(=O)CCC(=O)Nc3ccc(F)c(Cl)c3)ccc2N1C(=O)C1CC1 (stereo unspecified),inactive
13,Clc1ccc(CSc2nncn3c2cc2occc23)cc1,inactive
14,CC(C)(C)OC(=O)N1CCC(c2c(C(=O)NCCc3ccsc3)cnn2-c2ccc(F)cc2F)CC1,inactive
15,CCOC(=O)c1ccc(Nc2cc3ccccc3c(=O)[nH]2)cc1,17.8 µM (active)
16,CCOc1ccc(CCNC(=O)c2c(C)oc3ncn(C)c(=O)c23)cc1,inactive
17,CCC(=O)Nc1c(C(=O)N2CCN(c3ccc(F)cc3)CC2)oc2ccccc12,inactive
18,COc1ccc(CNC(=O)CS(=O)Cc2nc(-c3cccc(C)c3)oc2C)cc1 (stereo unspecified),inactive
19,Cc1ccc(CNC(=O)CSc2c3c(nc4cc(Cl)ccc24)CCCC3)cc1,inactive
20,CC(C)(C)OC(=O)N1CCC(c2c(C(=O)NCc3ccccn3)cnn2-c2ccc(F)cc2)CC1,inactive
21,O=C(CSc1nccn1-c1ccc(F)cc1)Nc1cccc2ccccc12,inactive
22,CN(C(=O)c1ccc2c(c1)N(Cc1cccc(Cl)c1)C(=O)c1ccccc1S2=O)C1CCCCC1 (stereo unspecified),inactive

row,Compound,Potency
1,COc1cccc(CNC(=O)CCC(=O)N2CC3CCCN3c3ccccc32)c1 (stereo unspecified),inactive
2,CCc1ccccc1OCCSc1nc(-c2cccs2)nc2cc(=O)[nH]n12,inactive
3,CCOc1ccc(OCC)c(NC(=O)c2cc(C)nc3c2c(C)nn3-c2cccc(Cl)c2C)c1,inactive
4,CC(=O)N(C1=C(Cl)C(=O)c2ccccc2C1=O)c1ccc(C(=O)O)cc1,14.1 µM (active)
5,CCOc1ccc(CCNC(=O)c2ccc3c(c2)sc2nc(-c4ccc(F)cc4)cn23)cc1OCC,inactive
6,Cc1ccc(S(=O)(=O)N2CCCc3cc(NS(=O)(=O)c4cc(C)ccc4C)ccc32)cc1,inactive
7,COc1ccc(S(=O)(=O)Nc2cc3c(C(=O)OC(C)C)c(C)oc3c3ccccc23)cc1,inactive
8,COc1ccc(NS(=O)(=O)c2ccc(N3CCOCC3)c(NC(=O)c3ccccc3Br)c2)cc1,inactive
9,Nc1ccc2nc3c(=O)[nH]c(=S)[nH]c3nc2c1,28.2 µM (active)
10,Cc1cccc(-c2nc(SCC(=O)Nc3cc(C)on3)c3c(=O)n(C)c(=O)n(C)c3n2)c1,inactive
11,Cc1csc2nc(COC(=O)c3ccc(NC(=O)COc4ccccc4F)cc3)cc(=O)n12,inactive
12,CC(C)NC(=O)c1nn(-c2ccccc2F)nc1CO,inactive
13,COc1ccc(S(=O)(=O)/N=C2\C=C(NS(=O)(=O)c3ccccc3)C(=O)c3ccccc32)cc1,15.8 µM (active)
14,Cc1c(-c2nsc(NC(=O)c3cccc(Cl)c3)n2)nnn1-c1ccccc1C(F)(F)F,inactive
15,CC1CCN(S(=O)(=O)c2ccc3c(c2)N(CC(=O)NCc2ccccc2Cl)C(=O)CO3)CC1,inactive
16,CC(=O)N1c2ccc(S(=O)(=O)N3CCCCCC3)cc2CC1C(=O)NCc1ccccc1C (stereo unspecified),inactive
17,CCOc1ccc(CNC(=O)c2cccc(Nc3nc4ccccc4n4nnnc34)c2)cc1OC,inactive
18,NC1=CC(=O)C(=O)c2cccnc21,3.55 µM (active)
19,COCCn1c(N)c(NCc2ccccc2)c(=O)[nH]c1=O,inactive
20,N#Cc1ccc(C2=CC(=O)C[C@H](c3ccc(Cl)cc3)C2)cc1,inactive
